The text below walks through data of the antibiotic and cytotoxicity screens of Wong et al. (2023).

The whole screen tested about 39,000 compounds, of which about 1,500 (3.8%) were called active. Only a selection was taken, and actives are over-represented in it overall.

This experiment concerns HSkMC (human skeletal muscle cells). Nature of the experiment: cytotoxicity call (relative viability < 0.9). The conditions noted are these: 10 µM.
Regarding `C[C@@H]1CN([C@H](C)CO)C(=O)c2cc(NC(=O)Cn3cnnn3)ccc2O[C@@H]1CN(C)Cc1ccc(Oc2ccccc2)cc1`, the cytotoxicity call is “inactive”.
In the case of `C[C@@H]1CN([C@H](C)CO)C(=O)c2cc(NC(=O)Nc3ccc(F)cc3)ccc2O[C@@H]1CN(C)Cc1ccc(C(F)(F)F)cc1`, the cytotoxicity call is “inactive”.
As to `CC(C)C[C@@H]1NC(=O)[C@@H](C(C)C)NC(=O)[C@@H]2CCCN2C(=O)[C@@H](CC(=O)O)NC(=O)[C@@H](Cc2c[nH]c3ccccc23)NC1=O`, the cytotoxicity call was “inactive”.
`C[C@H]1CN([C@@H](C)CO)C(=O)Cc2cc(NS(=O)(=O)c3ccc(Cl)cc3)ccc2O[C@H]1CN(C)Cc1ccc(Oc2ccccc2)cc1`: the cytotoxicity call was “active”.
For `C[C@@H]1CN([C@@H](C)CO)C(=O)Cc2cc(NC(=O)Nc3cccc4ccccc34)ccc2O[C@@H]1CN(C)C(=O)Nc1cccc2ccccc12`, the cytotoxicity call was “inactive”.
Then `COc1ccc(S(=O)(=O)N(C)C[C@H]2OCCCC[C@@H](C)Oc3ccc(NC(=O)CCC(F)(F)F)cc3C(=O)N([C@@H](C)CO)C[C@@H]2C)cc1`, with “inactive”.
Then `C[C@H]1C(=O)C(=O)[C@@H]2O[C@@H]2C1=O`, with “inactive”.
In the case of `C[C@@H]1CCN(C(=O)[C@H](CCCNC(=N)N)NS(=O)(=O)c2cccc3c2NC[C@H](C)C3)[C@@H](C(=O)O)C1`, the cytotoxicity call is “inactive”.
For the compound `COc1ccc2c3c(n(c2c1)C)[C@@H](CO)N(C[C@]13CCN(CC1)C(=O)c1ccccc1F)C(=O)Nc1ccc(cc1)F`, the cytotoxicity call was “inactive”.
Consider `COc1ccc(S(=O)(=O)N(C)C[C@H]2Oc3ccc(NS(C)(=O)=O)cc3C(=O)N([C@@H](C)CO)C[C@H]2C)cc1`, for which the cytotoxicity call is “inactive”.
As to `COc1ccc(NC(=O)Nc2ccc3c(c2)C(=O)N([C@H](C)CO)C[C@H](C)[C@H](CN(C)S(=O)(=O)c2cccs2)OCCCC[C@H](C)O3)cc1`, the cytotoxicity call is “inactive”.
Turning to `COc1ccc(S(=O)(=O)Nc2ccc3c(c2)C(=O)N([C@@H](C)CO)C[C@@H](C)[C@H](CN(C)Cc2ccc(Cl)c(Cl)c2)OCCCC[C@@H](C)O3)cc1`, the cytotoxicity call is “active”.
To `Cc1ccc(S(=O)(=O)Nc2ccc3c(c2)CC(=O)N([C@@H](C)CO)C[C@H](C)[C@@H](CN(C)Cc2ccc(Oc4ccccc4)cc2)O3)cc1` belongs “active”; to `COC(=O)[C@@H](Cc1ccccc1)N[C@H](/C=C/C1CC1)[C@@H](O)CCn1cc(-c2ccc(C(=O)NO)cc2)nn1`, “inactive”.
Take `C[C@@H]1CN([C@H](C)CO)C(=O)c2cc(NC(=O)Cn3cnnn3)ccc2O[C@@H]1CN(C)S(C)(=O)=O`: the cytotoxicity call was “inactive”.
As for `CCCC#Cc1cnc2c(c1)C(=O)N([C@H](C)CO)C[C@@H](C)[C@H](CN(C)S(=O)(=O)c1cccc(OC)c1)O2`, the cytotoxicity call was “inactive”.
Consider `C[C@H]1CN([C@@H](C)CO)C(=O)c2cccc(NC(=O)Nc3ccc(C(F)(F)F)cc3)c2O[C@@H]1CN(C)CC1CCCCC1`, for which the cytotoxicity call is “active”.
For `C[C@@H]1CN([C@@H](C)CO)C(=O)c2cccc(NC(=O)CCCCCC(=O)Nc3ccccc3N)c2O[C@@H]1CN(C)Cc1ccc(Cl)c(Cl)c1`, the cytotoxicity call is “inactive”.
For `C[C@@H]1CCCCO[C@@H](CN(C)C(=O)CCC(F)(F)F)[C@@H](C)CN([C@@H](C)CO)C(=O)c2cc(NC(=O)Nc3ccccc3)ccc2O1`, the cytotoxicity call is “inactive”.
For the compound `C[C@H](CO)N1C[C@H](C)[C@@H](CN(C)C(=O)Nc2cccc3ccccc23)Oc2c(NC(=O)C3CCCCC3)cccc2C1=O`, the cytotoxicity call was “inactive”.
Turning to `C[C@H]1CN([C@@H](C)CO)C(=O)c2cc(NC(=O)C3CC3)ccc2O[C@H]1CN(C)Cc1ccc2c(c1)OCO2`, the cytotoxicity call was “inactive”.
Turning to `O=C(C[C@H]1CC[C@@H]2[C@H](COC[C@H](O)CN2S(=O)(=O)c2cccc(F)c2)O1)NCCCN1CCOCC1`, the cytotoxicity call is “inactive”.
As for `C[C@@H]1CN([C@H](C)CO)C(=O)c2cc(NS(=O)(=O)c3cccs3)ccc2O[C@@H](C)CCCCO[C@@H]1CN(C)S(C)(=O)=O`, the cytotoxicity call is “inactive”.
In the case of `COc1ccc(S(=O)(=O)Nc2cccc3c2O[C@H](CN(C)Cc2ccncc2)[C@@H](C)CN([C@H](C)CO)C3=O)cc1`, the cytotoxicity call is “inactive”.
For `C[C@@H]1CN([C@H](C)CO)C(=O)Cc2cc(NS(=O)(=O)c3cn(C)cn3)ccc2O[C@@H]1CN(C)Cc1ccc(C(=O)O)cc1`, the cytotoxicity call was “inactive”.
With `C[C@@H]1CN([C@H](C)CO)C(=O)c2cc(NC(=O)Nc3ccc(C(F)(F)F)cc3)ccc2O[C@H]1CN(C)Cc1ccc2c(c1)OCO2`, the cytotoxicity call was “inactive”.
For `C[C@@H]1CCCCO[C@H](CN(C)C(=O)c2ccccc2)[C@@H](C)CN([C@@H](C)CO)C(=O)c2cc(NC(=O)NC3CCCCC3)ccc2O1`, the cytotoxicity call was “inactive”.
On to `CCn1ncc(Br)c1CN`, for which the cytotoxicity call is “inactive”.
As to `C[C@@H]1CN([C@H](C)CO)C(=O)c2cc(NC(=O)Nc3ccc(F)cc3)ccc2O[C@@H]1CN(C)Cc1ccc(C(=O)Nc2ccccc2N)cc1`, the cytotoxicity call is “inactive”.
In the case of `CN1C(=O)c2cc(NC(=O)c3ccc(C(F)(F)F)cc3)ccc2OC[C@@H]2O[C@@H](CC(=O)NC3Cc4ccccc4C3)CC[C@H]21`, the cytotoxicity call is “active”.
To `C[C@@H]1CN([C@H](C)CO)C(=O)Cc2cc(NC(=O)CCCCCC(=O)Nc3ccccc3N)ccc2O[C@H]1CN(C)Cc1ccc(-c2ccccc2)cc1` belongs “inactive”; to `C[C@@H]1CN([C@@H](C)CO)C(=O)c2cc(NC(=O)Nc3ccccc3)ccc2O[C@@H](C)CCCCO[C@@H]1CN(C)CC1CCCCC1`, “active”; to `COc1ccc(NC(=O)Nc2ccc3c(c2)CC(=O)N([C@@H](C)CO)C[C@H](C)[C@H](CN(C)Cc2ccc(C(F)(F)F)cc2)O3)cc1`, “active”.
Regarding `Cc1noc(C)c1NC(=O)N(C)C[C@@H]1Oc2ccc(NC(=O)C3CC3)cc2CC(=O)N([C@@H](C)CO)C[C@@H]1C`, the cytotoxicity call is “inactive”.
As to `O=C(CCCCCCC(=O)Nc1ccc([C@@H]2O[C@H](CSc3ccncc3)C[C@H](c3ccccc3)O2)cc1)NO`, the cytotoxicity call was “inactive”.
To `Cc1ccc(S(=O)(=O)N(C)C[C@H]2Oc3ccc(NC(=O)Nc4ccc(C(F)(F)F)cc4)cc3C(=O)N([C@H](C)CO)C[C@@H]2C)cc1` belongs “inactive”.
Turning to `C[C@@H]1CN([C@@H](C)CO)S(=O)(=O)c2ccc(C#C[C@@H](C)O)cc2O[C@H]1CN(C)C(=O)c1ccncc1`, the cytotoxicity call was “inactive”.
For the compound `C[C@H]1CN([C@@H](C)CO)C(=O)c2cc(NC(=O)Nc3ccc(C(F)(F)F)cc3)ccc2O[C@H]1CN(C)S(=O)(=O)c1ccc(F)cc1`, the cytotoxicity call was “inactive”.
As to `CO[C@H]1/C=C\O[C@@]2(C)Oc3c(C)c(O)c4c(c3C2=O)[C@]2(C=C(NC(=O)/C(C)=C\C=C/[C@@H](C)[C@@H](O)[C@@H](C)[C@@H](O)[C@@H](C)[C@@H](OC(C)=O)[C@@H]1C)C4=O)OCC(=O)O2`, the cytotoxicity call is “active”.
As to `C[C@@H]1CN([C@@H](C)CO)C(=O)Cc2cc(NC(=O)CCCCCC(=O)Nc3ccccc3N)ccc2O[C@H]1CN(C)Cc1ccc(-c2ccccc2)cc1`, the cytotoxicity call was “inactive”.
For `C[C@@H]1CN([C@@H](C)CO)C(=O)Cc2cc(NC(=O)CCC(F)(F)F)ccc2O[C@H]1CN(C)Cc1ccc(Cl)c(Cl)c1`, the cytotoxicity call was “active”.
For the compound `C[C@@H]1CCCCO[C@H](CN(C)Cc2ccc(Cl)c(Cl)c2)[C@@H](C)CN([C@H](C)CO)C(=O)c2cc(NC(=O)c3ccccc3)ccc2O1`, the cytotoxicity call was “inactive”.
As for `C[C@@H]1CCCCO[C@@H](CN(C)C(=O)Nc2ccccc2)[C@@H](C)CN([C@H](C)CO)C(=O)c2cc(NC(=O)c3ccccc3)ccc2O1`, the cytotoxicity call is “inactive”.
As for `C[C@@H]1CN([C@H](C)CO)C(=O)c2cc(NC(=O)Nc3ccccc3)ccc2O[C@@H](C)CCCCO[C@@H]1CN(C)Cc1ccc(Cl)c(Cl)c1`, the cytotoxicity call is “inactive”.
On to `O=C(O)CCCCN(CCc1ccccc1OCc1ccc(CCc2ccccc2)cc1)Cc1ccc(C(=O)O)cc1`, for which the cytotoxicity call is “inactive”.
Regarding `CC(=O)NCCCC[C@@H]1NC(=O)[C@H]2C[C@@H](C(=O)NCc3ccc(F)cc3)[C@@H](c3ccc(O)cc3)N2C1=O`, the cytotoxicity call is “inactive”.
Turning to `C[C@@H]1CN([C@H](C)CO)C(=O)c2cccc(NC(=O)Nc3ccccc3)c2O[C@H]1CN(C)Cc1ccc(C(F)(F)F)cc1`, the cytotoxicity call is “active”.
Regarding `Cc1noc(C)c1NC(=O)Nc1ccc2c(c1)C(=O)N([C@@H](C)CO)C[C@H](C)[C@H](CN(C)Cc1ccc(Cl)c(Cl)c1)OCCCC[C@@H](C)O2`, the cytotoxicity call was “inactive”.
On to `C[C@@H]1CN([C@@H](C)CO)C(=O)Cc2cc(NS(=O)(=O)c3ccccc3)ccc2O[C@@H]1CN(C)Cc1ccc(C(=O)O)cc1`, for which the cytotoxicity call is “inactive”.
Consider `O=C(C[C@H]1C[C@H]2c3cc(NC(=O)C4CCOCC4)ccc3O[C@H]2[C@H](CO)O1)NCc1ccc2c(c1)OCO2`, for which the cytotoxicity call is “inactive”.
For `C[C@H](CO)N1C[C@H](C)[C@@H](CN(C)S(C)(=O)=O)OCCCC[C@H](C)Oc2ccc(NS(=O)(=O)c3cn(C)cn3)cc2C1=O`, the cytotoxicity call is “inactive”.
For the compound `C[C@@H]1CN([C@H](C)CO)C(=O)c2cc(NC(=O)Nc3ccc(F)cc3)ccc2O[C@H]1CN(C)C(=O)Nc1cccc2ccccc12`, the cytotoxicity call is “inactive”.
As to `C[C@@H]1CN([C@@H](C)CO)C(=O)Cc2cc(NC(=O)Nc3ccc(F)cc3)ccc2O[C@H]1CN(C)Cc1ccc(Oc2ccccc2)cc1`, the cytotoxicity call was “inactive”.
Turning to `C[C@H]1CCCCO[C@@H](CN(C)S(=O)(=O)c2cccs2)[C@@H](C)CN([C@@H](C)CO)C(=O)c2cc(NC(=O)C3CCCCC3)ccc2O1`, the cytotoxicity call is “inactive”.
Take `C[C@@H]1CN([C@H](C)CO)C(=O)Cc2cc(NS(=O)(=O)c3ccc(Cl)cc3)ccc2O[C@@H]1CN(C)Cc1ccc(-c2ccccc2)cc1`: the cytotoxicity call was “active”.
As to `C[C@@H]1CCCCO[C@H](CN(C)Cc2ccc(Cl)c(Cl)c2)[C@@H](C)CN([C@@H](C)CO)C(=O)c2cc(NC(=O)Nc3ccc(C(F)(F)F)cc3)ccc2O1`, the cytotoxicity call was “inactive”.
As to `CCc1nc2ccc(C(=O)Nc3cc(-c4ccccc4)ccc3OC)cn2c1N(CCN(C)C)CC1CC1`, the cytotoxicity call was “inactive”.
To `Cc1noc(C)c1S(=O)(=O)Nc1ccc2c(c1)C(=O)N([C@@H](C)CO)C[C@@H](C)[C@H](CN(C)C(=O)NC(C)C)O2` belongs “inactive”; to `C[C@H](CO)N1C[C@H](C)[C@H](CN(C)C(=O)Nc2ccc(F)cc2)Oc2ccc(NC(=O)Nc3cccc4ccccc34)cc2C1=O`, “inactive”; to `Cc1ccccc1-c1ccc2c(c1)O[C@@H](CN(C)C(=O)Nc1ccc(C(F)(F)F)cc1)[C@@H](C)CN([C@@H](C)CO)S2(=O)=O`, “active”.
Take `C[C@@H]1CN([C@@H](C)CO)C(=O)c2cc(NC(=O)C3CCCCC3)ccc2O[C@@H](C)CCCCO[C@@H]1CN(C)C(=O)c1ccncc1`: the cytotoxicity call was “inactive”.
Regarding `CC(C)C[C@H]1NC(=O)N(C)C1=O`, the cytotoxicity call is “inactive”.
As to `COc1ccc(S(=O)(=O)Nc2cccc3c2O[C@@H](CN(C)S(=O)(=O)c2ccccc2)[C@H](C)CN([C@@H](C)CO)C3=O)cc1`, the cytotoxicity call is “inactive”.
As for `COc1ccc2c3c(n(c2c1)C)[C@@H](CO)N(C[C@]13CCN(CC1)C(=O)c1ccccc1F)C(=O)Nc1ccccc1F`, the cytotoxicity call was “active”.
Then `C[C@H]1CN([C@@H](C)CO)C(=O)Cc2cc(NC(=O)Nc3ccc(C(F)(F)F)cc3)ccc2O[C@@H]1CN(C)Cc1ccc(-c2ccccc2)cc1`, with “active”; and `C[C@@H]1CCCCO[C@H](CN(C)CC2CCCCC2)[C@@H](C)CN([C@H](C)CO)C(=O)c2cc(NC(=O)Nc3ccc(C(F)(F)F)cc3)ccc2O1`, with “active”; and `C[C@@H]1CCCCO[C@@H](CN(C)Cc2ccc(Cl)c(Cl)c2)[C@H](C)CN([C@H](C)CO)C(=O)c2cc(NC(=O)CCC(F)(F)F)ccc2O1`, with “inactive”.
